From PubChem BioAssay come the findings set out here.

Active and inactive are the calls of the source.

For experiment [1], the system named is PRMT1 (protein arginine N-methyltransferase 1). As to the kind of experiment: PRMT1 binders on small-molecule microarrays, primary screen, biochemical, small-molecule microarray, 635 nm fluorescence (AID 1088).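 Further: binding of Prmt1 protein to compounds spotted on small-molecule microarray slides.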 The settings on record: small-molecule microarray binding, higher = more signal.
Experiment [2] can be described thus: yeast growth modulation, basal conditions, primary screen, YJM789 clinical isolate, OD600, 24 h (AID 1089).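 Further: growth of clinical yeast isolate S. cerevisiae YJM 789 seeded 1000 cells per well; test concentration not given here.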 The settings on record: S. cerevisiae YJM789 growth, higher = more signal, called active from +8 up or from −8 down.
The nature of experiment [3]: fission yeast growth modulation, primary screen, strain 972, OD600, 24 h, no modulator (AID 1090).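 Further: basal condition with compound alone and no growth modifier present; test concentration not given here.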 The settings on record: S. pombe 972 growth, higher = more signal, called active from +8 up or from −8 down.
A short description of experiment [4]: S. cerevisiae growth modulation with rapamycin, primary screen, strain BY4716, OD600, 96 h (AID 1091). Further: test concentration not given here. The settings on record: higher = more signal, called active from +8 up or from −8 down.
For experiment [5], the target named is Torsin-1A-interacting protein 2 (Homo sapiens) (UniProt Q8NFQ8). As to the kind of experiment: LULL1 binders on small-molecule microarray, primary screen, cell lysate, human LULL1 lysate, 635/667 nm fluorescence (AID 1092).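 Further: probe is lysate of COS7 cells overexpressing human LULL1; score merges per-feature 667 nm fluorescence with signal-to-noise.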 The settings on record: hLULL1 lysate binding, 635 nm fluorescence, higher = more signal.
Experiment [6] is described as follows: E. coli growth modulation, two-sided OD650, primary screen, E. coli filamentation project, strain DRC41, 24 h (AID 1093).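 Further: MC1000 strain lacking acrAB efflux and sulA so SOS filamentation is blocked; test concentration not given here.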 The settings on record: OD650, 24 h, higher = more signal, called active from +8 up or from −8 down.
The nature of experiment [7]: small-molecule microarray binders of probe aLefty2, primary screen, biochemical, biotinylated probe, 635/667 nm fluorescence (AID 1094).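 Further: score merges spot fluorescence near 667 nm with spot signal-to-noise ratio.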 Conditions: higher = more signal.
Experiment [8] has as its system Noggin (protein binding on small-molecule microarray). Put plainly: Noggin binders on small-molecule microarray, primary screen, biochemical, 635/667 nm fluorescence (AID 1095).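 Further: score merges 667 nm feature fluorescence with signal to noise over triplicate slides.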 Conditions: 635 nm fluorescence, higher = more signal.
For experiment [9], the target named is Neurogenic locus notch homolog protein 3 (Homo sapiens) (UniProt Q9UM47). Put plainly: NOTCH3 binders on small-molecule microarray, primary screen, biochemical, 635/667 nm fluorescence (AID 1096). The settings on record: NOTCH3 binding, 635 nm fluorescence, higher = more signal.
Experiment [10] can be described thus: small-molecule microarray binders of probe aEGFR, primary screen, biochemical, biotinylated probe, 635/667 nm fluorescence (AID 1097).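 Further: probe is a biotinylated anti-EGFR antibody binding compounds printed on slides; score combines fluorescence near 667 nm and signal to noise of each spot.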 Conditions: higher = more signal.
The subject of experiment [11] is Plasmodium falciparum Sir2 (PF13_0152, Sir2A). As to the kind of experiment: pfSir2 binders on small-molecule microarrays, primary screen, biochemical, small-molecule microarray, 635 nm fluorescence (AID 1098).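 Further: score merges spot fluorescence intensity with its signal-to-noise ratio.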 The settings on record: small-molecule microarray binding, fluorescence 635 nm; higher = more signal.
Experiment [12] can be described thus: small-molecule microarray binders of probe aDKK1, primary screen, biochemical, biotinylated probe, 635/667 nm fluorescence (AID 1099).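 Further: score merges 667nm spot fluorescence with signal to noise across triplicate slides; reference of the scale not given here.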 The settings on record: higher = more signal.
A short description of experiment [13]: small-molecule microarray binders of probe aCHRDL2, primary screen, biochemical, biotinylated probe, 635/667 nm fluorescence (AID 1100). Conditions: higher = more signal.
A short description of experiment [14]: splicing luciferase reporter signal modulators, primary screen, spliceosome inhibition project, cell-based, HEK293, splice +/- reporter (AID 1101).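 Further: HEK293 cells carrying a splicing-competent luciferase reporter gene; test concentration not given here.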 Conditions: luminescence, 24 h, higher = more signal, called active from +8 up or from −8 down. A general note: A reporter such as luciferase makes a cellular process visible.
Experiment [15] deals with Fibroblast growth factor 10 (Homo sapiens) (UniProt O15520). As to the kind of experiment: FGF10 binders on small-molecule microarrays, primary screen, biochemical, small-molecule microarray, 635 nm fluorescence (AID 1102). Conditions: FGF10 binding, fluorescence 635 nm, higher = more signal.
Experiment [16] relates to glycogen synthase kinase-3 (GSK3A per assay name; protocol says GSK3B). Put plainly: GSK3 binders on small-molecule microarrays, primary screen, biochemical, small-molecule microarray, 635 nm fluorescence, GSK3A (AID 1103). Further: the record names both GSK3A and GSK3B. Conditions: small-molecule microarray binding, fluorescence 635 nm; higher = more signal.
The target of experiment [17] is Epidermal growth factor receptor (Homo sapiens) (UniProt P00533). Put plainly: EGFR binders on small-molecule microarrays, primary screen, biochemical, small-molecule microarray, 635 nm fluorescence (AID 1104).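 Further: score merges 667 nm emission intensity with spot signal to noise over triplicate slides.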 Conditions: EGFR binding, higher = more signal.
For experiment [18], the target named is Follistatin-related protein 3 (Homo sapiens) (UniProt O95633). As to the kind of experiment: FSTL3 binders on small-molecule microarrays, primary screen, biochemical, small-molecule microarray, 635 nm fluorescence (AID 1105).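 Further: score merges emission near 667 nm and signal to noise per printed spot across three slides.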 Conditions: FSTL3 binding, higher = more signal.
For experiment [19], the target named is Dickkopf-related protein 1 (Homo sapiens) (UniProt O94907). As to the kind of experiment: DKK1 binders on small-molecule microarrays, primary screen, biochemical, small-molecule microarray, 635 nm fluorescence scan (AID 1106).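 Further: score merges emission near 667 nm with signal to noise over three replicate slides.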 The settings on record: DKK1 binding, higher = more signal.
In experiment [20] the test system is Inhibin beta A chain (activin A). As to the kind of experiment: INHBA (activin A) binders on microarrays, primary screen, biochemical, small-molecule microarray, 635 nm fluorescence scan (AID 1107).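 Further: mouse activin A protein probed at 4.33 µg/mL on printed slides; score merges bound-protein fluorescence near 667 nm with spot signal-to-noise.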 Conditions: small-molecule microarray binding, higher = more signal.

Chain of Epidermal growth factor receptor (Homo sapiens) (P00533 whole entry, looked up): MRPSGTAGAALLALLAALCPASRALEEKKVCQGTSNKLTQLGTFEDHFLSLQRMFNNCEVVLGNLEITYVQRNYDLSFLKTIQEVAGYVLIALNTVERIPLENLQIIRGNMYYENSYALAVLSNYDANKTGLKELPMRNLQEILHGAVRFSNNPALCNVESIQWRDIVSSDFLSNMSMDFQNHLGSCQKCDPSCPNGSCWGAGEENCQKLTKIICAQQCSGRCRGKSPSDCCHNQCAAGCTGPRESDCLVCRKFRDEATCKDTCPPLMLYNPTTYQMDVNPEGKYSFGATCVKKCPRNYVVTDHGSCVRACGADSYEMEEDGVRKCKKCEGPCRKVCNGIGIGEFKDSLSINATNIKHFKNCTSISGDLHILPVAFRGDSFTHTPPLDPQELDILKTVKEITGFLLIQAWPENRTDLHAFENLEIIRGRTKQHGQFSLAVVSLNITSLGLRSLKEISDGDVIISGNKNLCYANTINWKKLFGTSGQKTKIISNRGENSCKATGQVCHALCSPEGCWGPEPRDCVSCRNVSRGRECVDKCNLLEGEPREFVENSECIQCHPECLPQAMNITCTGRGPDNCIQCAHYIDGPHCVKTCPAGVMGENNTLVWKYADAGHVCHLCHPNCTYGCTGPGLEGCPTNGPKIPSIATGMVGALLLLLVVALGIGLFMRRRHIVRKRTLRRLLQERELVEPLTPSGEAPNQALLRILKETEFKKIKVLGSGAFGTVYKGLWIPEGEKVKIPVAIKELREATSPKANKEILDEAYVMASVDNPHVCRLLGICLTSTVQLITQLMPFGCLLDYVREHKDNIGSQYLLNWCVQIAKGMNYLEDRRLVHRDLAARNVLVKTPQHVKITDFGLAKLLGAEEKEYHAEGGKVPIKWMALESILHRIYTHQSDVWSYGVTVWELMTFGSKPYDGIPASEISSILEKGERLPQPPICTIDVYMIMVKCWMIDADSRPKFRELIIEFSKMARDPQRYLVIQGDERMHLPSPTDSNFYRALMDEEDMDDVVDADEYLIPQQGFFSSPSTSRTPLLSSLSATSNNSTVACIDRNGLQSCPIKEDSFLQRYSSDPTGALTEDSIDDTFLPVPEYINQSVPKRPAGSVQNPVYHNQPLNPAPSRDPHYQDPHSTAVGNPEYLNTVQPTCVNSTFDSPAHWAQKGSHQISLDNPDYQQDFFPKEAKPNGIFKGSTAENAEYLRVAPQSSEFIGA
Chain of Fibroblast growth factor 10 (Homo sapiens) (O15520 whole entry, looked up): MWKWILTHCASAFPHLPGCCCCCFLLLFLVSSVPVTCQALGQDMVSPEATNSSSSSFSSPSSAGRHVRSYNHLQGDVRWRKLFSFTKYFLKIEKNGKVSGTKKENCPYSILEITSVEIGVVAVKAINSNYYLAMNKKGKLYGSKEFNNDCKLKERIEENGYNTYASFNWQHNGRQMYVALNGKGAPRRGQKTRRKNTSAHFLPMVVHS
Chain of Dickkopf-related protein 1 (Homo sapiens) (O94907 whole entry, looked up): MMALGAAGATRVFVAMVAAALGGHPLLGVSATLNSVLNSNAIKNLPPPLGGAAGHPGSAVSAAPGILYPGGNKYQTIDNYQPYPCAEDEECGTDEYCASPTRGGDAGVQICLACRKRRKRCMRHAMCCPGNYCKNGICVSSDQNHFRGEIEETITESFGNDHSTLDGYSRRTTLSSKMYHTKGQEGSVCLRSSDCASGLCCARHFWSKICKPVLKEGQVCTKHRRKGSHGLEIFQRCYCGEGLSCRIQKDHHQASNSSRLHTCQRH
Chain of Follistatin-related protein 3 (Homo sapiens) (O95633 whole entry, looked up): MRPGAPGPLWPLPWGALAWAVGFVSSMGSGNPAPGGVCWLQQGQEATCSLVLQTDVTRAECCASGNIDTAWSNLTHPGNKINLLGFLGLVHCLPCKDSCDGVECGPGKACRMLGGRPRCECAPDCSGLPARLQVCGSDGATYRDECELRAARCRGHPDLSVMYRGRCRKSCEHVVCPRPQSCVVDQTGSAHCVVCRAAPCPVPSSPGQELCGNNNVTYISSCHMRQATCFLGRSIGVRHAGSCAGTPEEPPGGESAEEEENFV
Chain of Torsin-1A-interacting protein 2 (Homo sapiens) (Q8NFQ8 whole entry, looked up): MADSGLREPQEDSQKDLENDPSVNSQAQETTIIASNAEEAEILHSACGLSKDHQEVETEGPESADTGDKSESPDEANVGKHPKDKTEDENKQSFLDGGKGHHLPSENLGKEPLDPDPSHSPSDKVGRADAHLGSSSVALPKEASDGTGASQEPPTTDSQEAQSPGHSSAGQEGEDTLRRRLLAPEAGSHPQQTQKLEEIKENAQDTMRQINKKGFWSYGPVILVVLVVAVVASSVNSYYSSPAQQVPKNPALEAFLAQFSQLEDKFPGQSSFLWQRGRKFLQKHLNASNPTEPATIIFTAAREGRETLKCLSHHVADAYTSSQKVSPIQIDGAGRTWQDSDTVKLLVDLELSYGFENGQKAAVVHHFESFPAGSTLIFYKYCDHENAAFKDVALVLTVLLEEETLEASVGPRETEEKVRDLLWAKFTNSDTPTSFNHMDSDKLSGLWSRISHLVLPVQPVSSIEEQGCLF
Chain of Neurogenic locus notch homolog protein 3 (Homo sapiens) (Q9UM47 whole entry, looked up): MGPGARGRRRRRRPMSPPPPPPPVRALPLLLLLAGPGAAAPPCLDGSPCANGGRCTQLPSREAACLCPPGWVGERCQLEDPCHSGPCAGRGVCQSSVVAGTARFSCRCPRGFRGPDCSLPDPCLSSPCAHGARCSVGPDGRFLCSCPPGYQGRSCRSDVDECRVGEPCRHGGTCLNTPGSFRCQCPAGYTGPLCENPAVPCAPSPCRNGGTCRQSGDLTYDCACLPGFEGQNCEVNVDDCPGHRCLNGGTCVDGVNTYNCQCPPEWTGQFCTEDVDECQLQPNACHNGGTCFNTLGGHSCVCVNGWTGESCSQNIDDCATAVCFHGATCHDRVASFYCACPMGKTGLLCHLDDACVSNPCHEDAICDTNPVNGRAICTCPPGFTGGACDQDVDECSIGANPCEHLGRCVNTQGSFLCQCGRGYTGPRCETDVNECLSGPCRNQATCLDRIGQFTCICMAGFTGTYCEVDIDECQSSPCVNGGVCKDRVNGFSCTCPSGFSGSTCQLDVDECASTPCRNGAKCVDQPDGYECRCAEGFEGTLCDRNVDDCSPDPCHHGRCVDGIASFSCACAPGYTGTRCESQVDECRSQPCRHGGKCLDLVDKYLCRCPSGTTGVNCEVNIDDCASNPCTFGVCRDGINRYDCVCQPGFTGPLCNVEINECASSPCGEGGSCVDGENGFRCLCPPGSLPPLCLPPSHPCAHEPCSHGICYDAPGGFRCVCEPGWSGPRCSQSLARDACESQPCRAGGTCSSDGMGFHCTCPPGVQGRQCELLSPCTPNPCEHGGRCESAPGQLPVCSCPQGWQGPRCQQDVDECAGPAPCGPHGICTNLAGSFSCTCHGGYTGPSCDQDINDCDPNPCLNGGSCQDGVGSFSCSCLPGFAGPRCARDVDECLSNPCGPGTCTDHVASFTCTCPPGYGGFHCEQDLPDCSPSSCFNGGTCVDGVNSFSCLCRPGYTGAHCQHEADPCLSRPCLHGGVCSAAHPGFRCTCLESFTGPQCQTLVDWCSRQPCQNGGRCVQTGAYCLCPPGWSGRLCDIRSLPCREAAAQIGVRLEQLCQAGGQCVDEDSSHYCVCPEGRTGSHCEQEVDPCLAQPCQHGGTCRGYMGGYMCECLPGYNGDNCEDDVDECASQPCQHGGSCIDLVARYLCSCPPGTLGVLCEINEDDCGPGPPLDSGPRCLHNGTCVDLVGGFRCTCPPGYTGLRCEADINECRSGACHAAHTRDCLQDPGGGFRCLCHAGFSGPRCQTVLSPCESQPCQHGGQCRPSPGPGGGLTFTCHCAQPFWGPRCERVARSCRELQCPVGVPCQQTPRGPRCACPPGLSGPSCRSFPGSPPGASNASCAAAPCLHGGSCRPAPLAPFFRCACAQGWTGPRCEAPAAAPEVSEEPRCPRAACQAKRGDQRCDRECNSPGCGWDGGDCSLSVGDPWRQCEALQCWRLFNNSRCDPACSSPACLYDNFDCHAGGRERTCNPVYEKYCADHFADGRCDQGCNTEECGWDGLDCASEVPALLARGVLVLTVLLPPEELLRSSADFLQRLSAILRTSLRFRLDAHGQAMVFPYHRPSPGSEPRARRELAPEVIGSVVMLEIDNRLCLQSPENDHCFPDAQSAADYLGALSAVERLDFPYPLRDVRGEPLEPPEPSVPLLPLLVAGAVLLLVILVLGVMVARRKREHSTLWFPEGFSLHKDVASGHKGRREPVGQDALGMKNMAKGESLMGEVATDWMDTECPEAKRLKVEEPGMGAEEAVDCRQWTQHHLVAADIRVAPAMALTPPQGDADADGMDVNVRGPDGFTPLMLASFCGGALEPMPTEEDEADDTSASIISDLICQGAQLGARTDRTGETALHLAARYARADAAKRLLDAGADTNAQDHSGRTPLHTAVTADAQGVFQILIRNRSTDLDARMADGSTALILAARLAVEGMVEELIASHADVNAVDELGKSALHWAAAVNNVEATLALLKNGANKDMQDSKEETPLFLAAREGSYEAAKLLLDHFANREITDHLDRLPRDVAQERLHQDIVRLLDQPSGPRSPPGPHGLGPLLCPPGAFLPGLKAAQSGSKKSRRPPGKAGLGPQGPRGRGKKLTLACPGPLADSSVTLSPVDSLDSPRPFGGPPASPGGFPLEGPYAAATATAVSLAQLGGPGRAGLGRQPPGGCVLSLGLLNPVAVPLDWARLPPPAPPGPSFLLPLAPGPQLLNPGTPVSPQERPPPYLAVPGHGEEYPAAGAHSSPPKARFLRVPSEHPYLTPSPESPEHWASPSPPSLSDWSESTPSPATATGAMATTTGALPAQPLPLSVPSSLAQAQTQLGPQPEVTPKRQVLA

As to `O=C1c2ccccc2[C@](Cc2ccccc2I)(C(=O)NCC(F)(F)F)[C@H](c2ccc(CO)cc2)N1Cc1ccccc1C(F)(F)F`, the composite z-score in experiment [1] is 1.34; in experiment [5] it was 2.54; in experiment [7], -0.366; in [8], -0.11; in [9], 1.02; in [10] it was 0.0443. The composite z-score in experiment [11] was 0.795; in experiment [12] it was -0.582; in experiment [13], -0.243; in [15], 0.222; in experiment [16] it was 0.926; in experiment [17], 0.106. In addition, the results for the composite z-score in [18], in experiment [19] and in experiment [20] were 0.523, 0.0221 and -0.33, respectively. In addition, the z-score in experiment [2] is 0.129 (inactive); in [3] it was -1.15 (inactive); in [4], -1.32 (inactive); in experiment [6] it was 0.098 (inactive); in experiment [14] it was 0.133 (inactive).
As for `CCCNC(=O)[C@@H]1c2ccccc2C(=O)N(Cc2cc(F)cc(C(F)(F)F)c2)[C@H]1c1ccc(CO)cc1`, the composite z-score in experiment [1] turned out to be 1.54; in experiment [5] it was 2.83; in experiment [7], 0.0465; in experiment [8], 1.66; in experiment [9] it was 1.05; in [10], 0.289. In addition, the composite z-score is 1.54 in [11]; 0.792 in [12]; 0.853 in experiment [13]; 0.926 in experiment [15]; 1.29 in experiment [16]; 0.497 in experiment [17]. Also, the composite z-score in experiment [18] came out at 1.35; in experiment [19], 0.677; in experiment [20], 1.05. In addition, the z-score in experiment [2] was -1.15 (inactive); in experiment [3], -2.49 (inactive); in experiment [4], -1.36 (inactive); in experiment [6], 1.97 (inactive); in experiment [14], -1.26 (inactive).
`O=C1C2C=CC(C(O)c3ccccc3)N(n3cnnc3)C2C(=O)N1Cc1ccccc1` (stereo not given): the composite z-score in [1] is 0.345; in experiment [5], 1.28; in [7] it was 0.116; in experiment [8] it was -0.0596; in [9] it was -0.163; in [10], -0.0112. In addition, the composite z-score in experiment [11] was 0.0854; in experiment [12] it was 0.446; in experiment [13], 0.908; in experiment [15], 0.0573; in experiment [16] it was -0.279; in [17], 0.392. Moreover, the composite z-score in [18] is -0.117; in experiment [19], -0.433; in [20], 1.46. Further, the z-score in experiment [2] is -1.3 (inactive); in [3], 0.264 (inactive); in experiment [4], -0.881 (inactive); in experiment [6] it was -0.734 (inactive); in [14], -0.524 (inactive).
Take `COC(=O)C1=CC(c2ccc(CO)cc2)=CC(c2cccs2)N(Cc2cccc(OC(F)(F)F)c2)C=C1C(=O)OC` (stereo not given): the composite z-score in experiment [1] is 1.27; in [5] it was 3.31; in experiment [7], 0.006; in experiment [8], -0.0249; in experiment [9], 1.13; in experiment [10], -0.0187. The composite z-score in [11] was 1.49; in experiment [12], -0.0873; in [13] it was 0.428; in experiment [15] it was 0.945; in experiment [16], 1.26; in experiment [17], -0.41. Besides, the values for the composite z-score in experiment [18], in experiment [19] and in experiment [20] were 0.568, -0.0789 and 1.09, respectively. In addition, the z-score in experiment [2] is -0.107 (inactive); in [3], -1.75 (inactive); in experiment [4], 0.434 (inactive); in experiment [6] it was 0.241 (inactive); in experiment [14], 0.939 (inactive).
Turning to `C=CC(=O)O[C@@H](Cc1ccccc1)[C@H]1C2C=CCCC=C2CN1Cc1cccc(Cl)c1` (stereo not given in full), the composite z-score in experiment [1] is -2.25; in experiment [5] it was -0.469; in experiment [7] it was -0.192; in experiment [8], -0.551; in [9] it was -1.53; in experiment [10] it was -0.189. In addition, the composite z-score in [11] is -0.426; in [12], 0.0657; in experiment [13], 0.502; in experiment [15] it was -0.281; in experiment [16] it was -1.21; in experiment [17], -0.506. Further, the composite z-score was -0.87 in [18], -0.143 in [19] and 1.11 in experiment [20]. In addition, the z-score in experiment [2] is -0.476 (inactive); in experiment [3], -2.23 (inactive); in [4], -1.47 (inactive); in [6] it was 2.01 (inactive); in experiment [14], -0.855 (inactive).
